Screening data: PubChem BioAssay, Emory University Molecular Libraries Screening Center
Most compounds without a hit are left out; they make up all but 3.7% or so of the library.
ERa coact inh: blocks coactivator binding to human estrogen receptor alpha. TR-FRET ER-alpha LBD / SRC-1 peptide, estradiol-bound. inhibition, % at 25.6 µM. hit rate 1.7% among 86,000. AID 629; in the data active = inhibition above about 50%
ERa coact pot: enhances coactivator binding to human estrogen receptor alpha; coactivator binding (% of control), % at 25.6 µM; TR-FRET ERalpha-LBD/SRC-Cy5 coactivator binding, 2 h; 100 = basal binding, no effect; hit rate 1.3% among 86,000; in the data active = activity above about 200%;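 note: binding measured in presence of low estradiol as agonist stimulus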
ERb coact inh: blocks coactivator binding to human estrogen receptor beta | AID 633 | TR-FRET ER-beta LBD / SRC1-Cy5 peptide binding; receptor agonist-loaded with 1 µM estradiol | inhibition, % at 25.6 µM | Q92731 | hit rate 1.3% among 86,000;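 active = compounds whose percent inhibition of the receptor-coactivator binding signal exceeds about 50% in the single-dose screen, limit read from the data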
Target sequence (Q92731 whole entry, looked up, the tested form may be a part): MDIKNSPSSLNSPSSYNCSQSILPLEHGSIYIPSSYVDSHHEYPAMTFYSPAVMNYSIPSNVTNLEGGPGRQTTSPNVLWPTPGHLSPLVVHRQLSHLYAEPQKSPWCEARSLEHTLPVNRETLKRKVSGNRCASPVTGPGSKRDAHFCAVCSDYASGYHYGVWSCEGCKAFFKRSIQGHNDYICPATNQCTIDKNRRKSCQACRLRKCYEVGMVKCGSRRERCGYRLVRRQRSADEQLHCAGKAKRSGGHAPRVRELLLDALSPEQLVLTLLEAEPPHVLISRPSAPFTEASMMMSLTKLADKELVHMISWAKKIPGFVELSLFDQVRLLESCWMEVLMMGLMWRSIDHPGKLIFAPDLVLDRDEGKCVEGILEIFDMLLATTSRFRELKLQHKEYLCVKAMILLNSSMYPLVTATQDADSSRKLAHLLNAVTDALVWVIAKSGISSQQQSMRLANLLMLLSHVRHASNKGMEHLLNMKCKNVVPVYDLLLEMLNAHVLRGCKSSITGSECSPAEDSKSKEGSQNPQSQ
Smad3 FoxH1 inh: Smad3 (human) transcription factor binding inhibition | hit rate 0.29% among 88,000 | AID 630 | inhibition, % at 25 µM | TR-FRET Smad3/Dy647-FoxH1 peptide binding, europium anti-His;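 active = compounds that reduce the energy-transfer binding signal between the protein and its labelled peptide by more than half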
Hits are given with their value; 0 = inactive; - = no result given; + = active, no number; [ ] = remark or other dose.

SMILES	ERa coact inh	ERa coact pot	ERb coact inh	Smad3 FoxH1 inh
O=c1c2c([nH]c3ccccc13)C(=C1CCCC1)CC2	77[fluorescence artefact?]	0	84	0
CN1CCc2c(sc3c2C(=O)NC(c2ccco2)N3)C1 (stereo unspecified)	0	0	0	0
CCOC(=O)N1CCC(NC(=O)c2cccc3c2C(=O)N(c2ccc(OC)cc2)C3)CC1	72[fluorescence artefact?]	0	52	0
COCCSc1nc2sc3c(c2c(=O)n1-c1ccccc1)CCN(C)C3	0	0	0	0
CCOC(=O)c1cnc(-n2nc(C)cc2C)nc1NCc1ccc2c(c1)OCO2	0	219[fluorescence artefact?]	0	0
COc1cccc(C(=O)Nc2cccc(C(=O)N3CCOCC3)c2)c1	0	0	0	0
O=C(Nc1cccc2ccccc12)c1cn(-c2ccccc2)nc1-c1cccs1	0	202.8[fluorescence artefact?]	0	0
C[N+](C)(C)[C@H](Cc1c[nH]c(=S)[nH]1)C(=O)O	-	-	-	0
C[N+]1(CCCC[N+]2(C)CCCCCCC2)CCCCCCC1	-	-	-	0
CCOc1ccccc1-c1nc(-c2ccc(NC(=O)c3ccc(Br)o3)cc2)no1	0	384.3	0	0
Cc1ccc(-c2nc3ccccc3n3nnnc23)cc1	0	0	0	0
CCC(=O)Oc1ccc(C/C(=N\O)c2ccc(O)cc2O)o1	70[fluorescence artefact?]	0	78[fluorescence artefact?]	0
Cn1c(=O)c2c(ncn2CCCc2ccccc2)n(C)c1=O	0	222.2	0	0
O=C(OCC(=O)N1CCCC1)c1cncc(Br)c1	0	0	54.8	0
COC(=O)c1ccc(COc2ccc3c4c(c(=O)oc3c2)CCC4)o1	0	239.9[fluorescence artefact?]	0	0
CC(C)c1nc2sc3c(SCC(=O)NCc4ccco4)ncnc3c2c2c1CCC2	0	+[fluorescence artefact?]	0	0
O=C(Nc1ccc(N2CCOCC2)cc1)c1ccc2nc(-c3ccco3)c(-c3ccco3)nc2c1	80[fluorescence artefact?]	0	50[fluorescence artefact?]	0
O=C1CC(c2ccco2)=Nc2ccccc2N1	0	0	0	0
CCc1nnc(NC(=O)CSc2nnc(-c3ccccc3NC(=O)c3ccccc3)o2)s1	0	285[fluorescence artefact?]	0	0
O=C(CSc1nc2c([nH]c3ccccc32)c(=O)n1-c1cccc(Cl)c1)N1CCOCC1	91[fluorescence artefact?]	0	73[fluorescence artefact?]	0
COc1cccc(N2CCN(c3ncccn3)CC2)c1	0	338[fluorescence artefact?]	0	0
CCOc1cc(C2c3c(oc4cc(C)c(Cl)cc4c3=O)C(=O)N2Cc2ccco2)ccc1O (stereo unspecified)	83.9[fluorescence artefact?]	0	0	0
O=C(CCN1CCOCC1)Nc1ccc(F)cc1F	-	-	-	0
Cc1nn(C)c(C)c1CN(C)C(=O)c1cnn2c1NC(c1ccccc1)CC2C(F)(F)F (stereo unspecified)	0	0	56	0
COc1ccc(C2=NN(C(=O)CSc3cn(C)c4ccccc34)C(c3ccc(OC)cc3)C2)cc1 (stereo unspecified)	0	639.2[fluorescence artefact?]	0	0
SMILES	ERa coact inh	ERa coact pot	ERb coact inh	Smad3 FoxH1 inh
O=c1ccc(/C=C/c2ccccc2)nn1Cc1ccc(Cl)cc1Cl	0	+[fluorescence artefact?]	0	0
O=C(Nc1cccnc1)c1cn(-c2ccccc2)nc1-c1cccs1	0	0	0	0
O=C1NCCCc2c1oc1ccc(O)cc21	0	0	0	0
O=[N+]([O-])c1ccc2c(N=Nc3ccc4ccccc4c3O)c(O)cc(S(=O)(=O)O)c2c1	-	-	-	72
COc1ccc(-n2c(SCC(=O)N3CCCC3)nc3c([nH]c4ccccc43)c2=O)cc1	87	0	60[fluorescence artefact?]	0
CO[C@@H]1/C=C\O[C@]2(C)Oc3c(C)c(O)c4c(O)c(c(CN(C)C)c(O)c4c3C2=O)NC(=O)C(C)=C/C=C\[C@@H](C)[C@@H](O)[C@H](C)[C@@H](O)[C@H](C)[C@H](OC(C)=O)[C@@H]1C	-	-	-	0
COc1ccc(Cn2c(C)c(C)c(C#N)c2NC(=O)Nc2cccc(C)c2)cc1	69.8[fluorescence artefact?]	0	50.3	0
Cc1cc(C)c2nc(-c3ccccn3)cc(C(=O)Nc3cc(C)on3)c2c1	0	0	0	0
O=C(O)CCCNC(=O)OCc1ccccc1	0	0	0	0
Cc1cc(C)c2nc(-c3ccccn3)cc(C(=O)NCc3ccco3)c2c1	66.4	0	62.6[fluorescence artefact?]	0
CO/N=C(/CS(=O)(=O)c1ccc(C)cc1)c1ccc(OC)cc1	0	0	0	0
NC(=O)N1CCN(C(=O)c2ccco2)CC1	0	0	0	0
COc1ccc(NC(=O)c2ocnc2C)cc1OC	0	0	0	0
COC(=O)c1cc2ccccc2oc1=O	0	0	0	0
CS(=O)(=O)N1CCN(c2ccc(NC(=O)C(c3ccccc3)c3ccccc3)cc2)CC1	0	0	0	0
COc1ccc(N2Cc3cccc(C(=O)NC(C)CCc4ccco4)c3C2=O)cc1 (stereo unspecified)	69[fluorescence artefact?]	0	0	0
COc1ccc(-n2c(SCC(=O)NC3CCCCC3)nc3ccsc3c2=O)cc1	0	214[fluorescence artefact?]	0	0
NC(N)=N/N=C/c1ccc(C2CCNCC2)cc1	-	-	-	0
Cc1cc(C(=O)CSc2nnc(-c3ccc(F)cc3)o2)c(C)n1CC1CCCO1 (stereo unspecified)	0	229[fluorescence artefact?]	0	0
Cc1ccc(CNc2nc3ccccc3n3nnnc23)cc1	50.7	208.7[fluorescence artefact?]	0	0
O=c1oc2ccc3ccccc3c2cc1-c1nnc(-c2ccccc2)o1	65.2[fluorescence artefact?]	0	0	0
Cn1c(=O)c2cc(S(=O)(=O)NC(C(=O)N3CCCCCC3)c3ccccc3)ccc2n(C)c1=O (stereo unspecified)	0	0	0	0
CN1CCN(C(=O)C(Cc2ccccc2)NS(=O)(=O)c2ccc3c(c2)CCC(=O)N3)CC1 (stereo unspecified)	0	0	0	0
Cc1cc(NC(=O)c2cc(-c3ccccn3)nc3ccccc23)no1	0	0	0	0
CCOc1nc(-c2ccccc2)ccc1-c1noc(-c2ccncc2)n1	0	0	0	0
SMILES	ERa coact inh	ERa coact pot	ERb coact inh	Smad3 FoxH1 inh
COc1ccc(-c2nnn(CC(=O)N3CCOCC3)n2)cc1	0	0	0	0
COc1cc(-c2nnc(SCC(=O)c3cc(C)n(CC4CCCO4)c3C)o2)cc(OC)c1OC (stereo unspecified)	0	0	0	0
N#Cc1cc2ccccc2nc1SCc1cccnc1	0	306.5[fluorescence artefact?]	0	0
O=C(CSc1n[nH]c(-c2ccco2)n1)Nc1sc2c(c1C(=O)Nc1ccccc1)CCCC2	51	0	0	0
CC1(C)CC(=O)C2=C(C1)Nc1nc(SCCN3CCOCC3)[nH]c(=O)c1C2c1cccs1 (stereo unspecified)	0	0	0	0
C[N+](C)(C)c1nc(N)nc2c1ncn2[C@H]1O[C@@H](CO)[C@H](O)[C@H]1O	-	-	-	0
CCc1c(C#N)c(N)nc(SCC(=O)OCc2ccccc2)c1C#N	0	207[fluorescence artefact?]	0	0
CCCn1c(N)c(C(=O)CSc2nc(C)cs2)c(=O)n(C)c1=O	0	0	0	0
CCOC(=O)c1sc2nc(CC(=O)OC)nc(NCc3ccc(Cl)cc3)c2c1C	0	339.2[fluorescence artefact?]	0	0
FC(F)(F)c1nc2nc(Cl)c(Cl)nc2n1CCCN1CCOCC1	-	-	-	0
CCc1ccc(NC(=O)c2noc3c2CCCCC3)cc1	0	0	0	0
O=C(Nc1nc2c(Cl)cccc2s1)c1ccc(Br)o1	0	535[fluorescence artefact?]	0	0
CCN(CC)S(=O)(=O)c1ccc(Nc2nc3ccccc3n3nnnc23)cc1	84.6[fluorescence artefact?]	0	0	0
